The results in this text go back to ChEMBL document CHEMBL4513216, “Probing the Open Global Health Chemical Diversity Library for Multistage-Active Starting Points for Next-Generation Antimalarials” (ACS Infect Dis, 2020).

Out of some 69,000 compounds screened, about 8,600 (12%) showed an effect of 50% or more. The list comes from a sample in which strong results are over-represented; it also holds similar structures and randomly drawn compounds.

This assay has as its system Plasmodium berghei. Kind of assay: Screen against P. berghei liver stage (PbLuc), transformed with Luciferase, at 10uM. The class given is functional, HepG2. The conditions noted are these: tested at 10 uM.
Take `c1cnnc(N2CCCC2CNCc2nc(-c3ccsc3)no2)c1` (stereo unspecified): the INHIBITION amounted to 27.9%.
With `Nc1nc2nc(C3CCCN(C(=O)c4cncs4)C3)ccc2s1` (stereo unspecified) the figure was 18.3%; with `Cc1cc(F)ccc1N1CCCC(NC(=O)CCCn2ccnc2)C1` (stereo unspecified), 70.1%; with `COC(=O)C1CCN(C(=O)c2nnc3ccc(C)cc3n2)CC1`, 49.9%.
For the compound `CCn1ncc(Cn2cc(Cl)c(N)n2)c1C`, the INHIBITION is reported as 51.5%.
With `CCC(=O)N1CCC(c2nc3c(c(NC)n2)CN(C)CC3)C1` (stereo unspecified) the figure was -22.6%; with `Cn1cccc1C(=O)COc1ccc(S(N)(=O)=O)cc1`, -55.3%; with `COCC(O)CN(C)c1cc(C(F)(F)F)nc(-c2cccnc2)n1` (stereo unspecified), 85.1%.
Next, `N#Cc1cccc(NC(=O)C2CCCN2c2nccs2)c1` (stereo unspecified): 17.865%; `Cc1cc2c(=O)n3c(nc2s1)CCN(Cc1cncn1C)CC3`: 5.11%.
Next, `CC(C)OCC(=O)Nc1ccc(Oc2ccc3c(c2)OCO3)nc1`: 29.9%.
Regarding `CSCC[C@H](NC(=O)CCn1cc(C(C)=O)c2ccccc21)C(=O)O`, the INHIBITION is -35.7%.
Next, `CCC(=O)N1CCCC1c1ccsc1` (stereo unspecified): 50.4%.
With `O=C(CN1CCCCCC1)NCc1ccc2[nH]c(=O)[nH]c2c1` the figure was -20.1%; with `O=C1NC(c2ccccc2)=N[C@@]12CC[C@@H]1CN(Cc3cccnc3)C[C@@H]12`, 33%.
For the compound `Clc1ccc(CN2CCCC2Cn2cncn2)c2ncccc12` (stereo unspecified), the INHIBITION was 23.45%.
Next, `O=S(=O)(c1cn[nH]c1)N1C[C@@H](O)[C@H](N2CCc3ccccc3C2)C1`: -51.3%; `O=C1NC2(CCc3ccccc31)CCN(C(=O)c1cccnc1)C2` (stereo unspecified): 12.085%.
Consider `O=C(NCCn1ccnc1)N1CCN(Cc2cccnc2)CC1`, for which the INHIBITION stood at -33.7%.
Next, `Cc1noc(CNC(=O)CN(C)c2nc3ccccc3s2)n1`: -4.01%; `COc1ccc(CC(=O)N2CCCC2Cn2cc(C)cn2)c(OC)c1` (stereo unspecified): 43.2%.
Next, `Cc1cc(C)cc(NC(=O)N(CCC#N)CCCN(C)C)c1`: 52.6%; `c1cc(-c2nc3c(c(NCCn4ccnn4)n2)CCNCC3)ccn1`: 72.1%.
With `CCCc1nc(CN(CCO)Cc2cc(Br)ccc2F)no1` the figure was 39.4%; with `N#Cc1cccnc1N1CCC(OCc2ccccc2)CC1`, 18.9%.
`CCN1CC2(CCNCC2)COc2ccccc2S1(=O)=O`: the INHIBITION is given as -0.79%.
Turning to `CC(C)c1noc(CS(=O)(=O)CC(=O)NCCOc2ccccc2)n1`, the INHIBITION is 61.5%.
Next, `O=C(NCCCn1cncn1)N1CCCCCC1`: 20.45%.
For the compound `Cc1cc(C)n(C2CCCN(C(=O)c3ccc(N(C)C)nn3)C2)n1` (stereo unspecified), the INHIBITION was 13.2%.
With `O=C(Nc1ccccc1)N1CCn2c(nnc2C2CCCN2)C1` (stereo unspecified) the figure was 46.6%; with `CN(C)CCCNC(=O)c1ccc(Cl)cc1Cl`, 16%; with `Cc1nn(C)c(C)c1CC(=O)NCc1ccnc(N2CCOCC2)c1`, -34%.
For `O[C@@]1(c2ccccn2)CC[C@H]2CN(Cc3ccccn3)C[C@H]21`, the INHIBITION was determined as 29.3%.
With `Cc1cccc(C2(CNC(=O)CCNS(C)(=O)=O)CCCC2)c1` the figure was 67.5%; with `Fc1cnc(N2CCO[C@H]3CN(CC4CCCC4)C[C@H]32)nc1`, -13.3%; with `CCC(C)N(Cc1cccnc1)C(=O)c1ccc(OC)cc1O` (stereo unspecified), 32.9%.
With `CC(O)CCN(C)C(=O)Nc1ccc(Br)cc1` (stereo unspecified), the INHIBITION is listed as -12.1%.
Next, `Cc1c(C(=O)N2CCSCC2)sc2nc(C(F)(F)F)ccc12`: 14.9%; `O=C(CCN1C(=O)CCC1=O)Nc1ccc(Cl)cc1`: 67.2%; `COCC1CN(Cc2csc(C)n2)Cc2nccn2C1` (stereo unspecified): 4.61%.
Next, `Cc1cccn2cc(CNS(=O)(=O)N3CCOCC3)nc12`: 19.8%; `CC1CN(CCOc2cccc(C#N)c2)CCN1Cc1nccn1C` (stereo unspecified): -3.2%.
Next, `Cc1ccc2c(c1)N(C(=O)C1CCCOC1)CCC2` (stereo unspecified): -27%.
On to `CC(=O)NC[C@]1(O)CCN(C(=O)c2ccc(F)c(Cl)c2)C[C@H]1O`, for which the INHIBITION was 18.9%.
With `OCC1CCCN1c1cc(NCc2ccccn2)ncn1` (stereo unspecified) the figure was -41.6%; with `CCCN1C(=O)CC(N2CCN(c3ccc(F)cc3)CC2)C1=O` (stereo unspecified), -34.7%.
With `Cc1occc1C(=O)N1CCn2c(COCC3CC3)cnc2C1C` (stereo unspecified) the figure was 39.3%; with `CCCc1nnc(N[C@H](C)c2ccc(OC)cc2)o1`, 52.8%.
As to `N#Cc1ccc(CNC(=O)NC2CCN(c3ncccn3)CC2)cc1`, the INHIBITION is recorded as 23.3%.
Next, `Cn1cc(N2CCC3(CCN(C(=O)c4cccn4C)C3)C2=O)cn1` (stereo unspecified): 23.6%; `COc1cc(CN2CCC(O)(c3ccc(C)cn3)CC2)cc(Cl)c1OC`: 51.3%.
Next, `CN(Cc1nccs1)C1CCN(c2ncccn2)CC1`: 21.5%; `CCc1nnc(Nc2cccc(C3CCN(C)CC3)n2)s1`: 12.3%; `CCc1cnc(CN(C(C)=O)C2CCN(CC3(O)CCCCC3)C2)o1` (stereo unspecified): 5.9%.
With `Cc1cc(C[C@@H]2CCC[C@H]2NCc2cc(C)c(O)c(C)c2)on1` the figure was 26.7%; with `CN1C(=O)CC(C(=O)O)C12CCN(Cc1ccc(Cl)c(Cl)c1)CC2` (stereo unspecified), 5.46%; with `CCC(C)N(Cc1ccsc1)C(=O)c1ccc(CO)cc1` (stereo unspecified), 2.7%.
As to `O=C(O)c1nc(SCc2ccccc2)ncc1Br`, the INHIBITION stood at 32.4%.
With `O=C1CCc2cc(S(=O)(=O)NC(=O)c3ccc4c(c3)OCO4)ccc2N1`, the INHIBITION stood at 39.4%.
Next, `CCCC(=O)N1CCCC(c2cc3cccnc3c(O)n2)C1` (stereo unspecified): 25.8%; `CCCc1n[nH]c(C2CN(C(=O)c3cccc4[nH]ncc34)CCO2)n1` (stereo unspecified): 33.3%.
